Data: PubChem BioAssay
Results with a measured potency or affinity are listed apart. Inconclusive results are not listed. The source made the active and inactive calls.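 How the source made its calls, unless noted: active means a dose-response fit showing signal loss, with half-maximal concentration no higher than twice the top tested dose; inconclusive means flat fit between 30% and 70% signal loss, or poor fit; inactive means the rest.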

What was measured:
[1] = fungal growth arrest, C. neoformans – Alamar Blue, cherry-picks, dose response (AID 686998;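 active means falling signal with fitted half-maximal potency no higher than twice the top valid tested dose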); details: Cryptococcus neoformans growth, 24 h; series mostly up to 35 µM
[2] = C. neoformans lysis by adenylate kinase leakage – AK release luminescence, cherry-picks, dose response (AID 687000;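 active means fitted dose curve reaches 40% lysis signal rise at or below the highest valid concentration tested for that sample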;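 further: luminescent detection of adenylate kinase leaking from lysed yeast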); details: 4 h, 100% = twice the neutral-control signal; series mostly up to 15 µM
[3] = viability loss in HepG2 hepatoma cells – cell-based, cherry-picks, set 2, cytotoxicity control, dose response (AID 687002); details: ATP luminescence (CellTiter-Glo), 48 h; series mostly up to 26 µM

Measured: outcome

COc1ccc(C(=O)NC(=S)Nc2cccc(Cl)c2N2CCOCC2)cc1[N+](=O)[O-]
inactive: all assays above

Cc1cccc(C)c1NC(=O)C(CCc1ccccc1)N1CCC(c2ccccc2)CC1 (stereo unspecified)
inactive: all assays above

CNC(=O)CN(c1ccc(C)cc1)S(=O)(=O)c1ccccc1
inactive: all assays above

C[C@@H]1CN([C@@H](C)CO)C(=O)c2cccc(NS(C)(=O)=O)c2O[C@@H]1CN(C)C(=O)Nc1ccc2c(c1)OCO2
inactive: all assays above

O=C(CN1CCOCC1)N1CC[C@@H]2[C@@H](CO)Nc3ccc(-c4ccccc4F)cc3[C@@H]21
inactive: all assays above

C[C@@H]1CN([C@@H](C)CO)S(=O)(=O)c2ccc(C#Cc3ccccn3)cc2O[C@H]1CN(C)Cc1ccccc1
inactive: all assays above

CC(C)NC(=O)Nc1ccc2c(c1)CC(=O)N([C@@H](C)CO)C[C@@H](C)[C@@H](CN(C)Cc1ccc(Oc3ccccc3)cc1)O2
inactive: all assays above

CS(=O)(=O)c1ccc(-c2cnc3c(NC=O)cc(-c4ccsc4)cn23)cc1
inactive: all assays above

C[C@H]1CN([C@@H](C)CO)S(=O)(=O)c2ccc(C#Cc3ccccn3)cc2O[C@@H]1CN(C)Cc1ccccc1
inactive: all assays above

Cc1noc(C)c1NC(=O)Nc1ccc2c(c1)C(=O)N(C)[C@@H]1CC[C@H](CC(=O)N[C@H]3CCN(Cc4ccccc4)C3)O[C@@H]1CO2
inactive: all assays above

CC(C)(C)c1ccc(OCC(=O)NC(c2ccccc2)c2ccccc2)cc1
inactive: all assays above

COc1cccc(-c2cn(CC[C@@H]3CC[C@@H](NC(C)=O)[C@H](CO)O3)nn2)c1
inactive: all assays above

COc1ccc(N(CC(=O)NCCSCc2ccc(C)cc2)S(=O)(=O)c2ccccc2)cc1
inactive: all assays above

C[C@@H]1CN([C@H](C)CO)C(=O)c2cccc(NC(=O)Nc3ccccc3)c2O[C@@H]1CN(C)Cc1ccc(Cl)c(Cl)c1
inactive: all assays above

O=C1CCC(C(=O)Nc2cccc(C(F)(F)F)c2)N1 (stereo unspecified)
inactive: all assays above

CCNC(=O)Nc1ccc2c(c1)C(=O)N(C)[C@H]1CC[C@H](CC(=O)Nc3ccccc3F)O[C@@H]1CO2
inactive: all assays above

CCCN1CCCC[C@H]1C(=O)Nc1c(C)cccc1C
inactive: all assays above

C[C@@H]1CN([C@@H](C)CO)C(=O)CCCn2nncc2CO[C@@H]1CN(C)Cc1cccc(C(F)(F)F)c1
inactive: all assays above

CO[C@@H](CN(C)Cc1cc(F)ccc1F)[C@@H](C)CN([C@H](C)CO)S(=O)(=O)c1ccc(F)cc1
inactive: all assays above

CC(C)NC(=O)Nc1ccc2c(c1)CC(=O)N([C@H](C)CO)C[C@H](C)[C@H](CN(C)S(=O)(=O)c1ccc(Cl)cc1)O2
inactive: all assays above

C[C@H](CO)N1C[C@H](C)[C@@H](CN(C)Cc2ccncc2)Oc2ccc(NC(=O)CCC(F)(F)F)cc2C1=O
inactive: all assays above

COc1ccc(C#Cc2ccc3c(c2)O[C@H](CN(C)C(=O)Nc2cccc(OC)c2)[C@H](C)CN([C@@H](C)CO)S3(=O)=O)cc1
inactive: all assays above

C[C@@H]1CN([C@@H](C)CO)C(=O)c2cc(N(C)C)ccc2O[C@@H]1CN(C)C(=O)Nc1ccc(C(F)(F)F)cc1
inactive: all assays above

O=C(Nc1ccccc1)N1CCCCN2[C@H](CO)[C@@H](c3ccc(C#CC4CC4)cc3)[C@@H]2C1
inactive: all assays above

C[C@@H]1CN([C@@H](C)CO)S(=O)(=O)c2ccc(C#CC3CC3)cc2O[C@H]1CN(C)CC1CCOCC1
inactive: all assays above

COCC#Cc1cnc2c(c1)C(=O)N([C@@H](C)CO)C[C@@H](C)[C@@H](CN(C)C(=O)C1CC1)O2
inactive: all assays above

O=C(NCc1ccc(F)cc1)C1C2C=CC3(CN(Cc4cccnc4)C(=O)C13)O2 (stereo unspecified)
inactive: all assays above

COc1cccc(S(=O)(=O)N2C[C@@H](O)COC[C@H]3O[C@H](CC(=O)Nc4ccccc4)CC[C@@H]32)c1
inactive: all assays above

O=C(NCC[C@H]1CC[C@H](NS(=O)(=O)c2ccc(F)cc2)[C@@H](CO)O1)c1ccc2c(c1)OCO2
inactive: all assays above

COc1ccccc1NC(=O)N[C@@H]1CC[C@@H](CCn2cc(C3(O)CCCC3)nn2)O[C@H]1CO
inactive: all assays above

CC(C)NC(=O)Nc1ccc2c(c1)C(=O)N([C@@H](C)CO)C[C@@H](C)[C@@H](CN(C)C(=O)c1ccncc1)OCCCC[C@@H](C)O2
inactive: all assays above

CCC(C)(C(=O)Nc1cccc(C)c1)N1CCC1=O (stereo unspecified)
inactive: all assays above

CCC(=O)N(C)C[C@H]1Oc2cc(-c3ccccc3)ccc2S(=O)(=O)N([C@H](C)CO)C[C@H]1C
inactive: all assays above

CN1C(=O)c2cc(NS(=O)(=O)c3cccc(F)c3)ccc2OC[C@H]2O[C@H](CC(=O)O)CC[C@H]21
inactive: all assays above

COc1ccccc1C(=O)Nc1ccc2c(c1)C(=O)N(C)C[C@H](OC)[C@@H](C)CN(CC1CC1)[C@@H](C)CO2
inactive: all assays above

C[C@H]1CCCCO[C@H](CN(C)Cc2ccncc2)[C@@H](C)CN([C@@H](C)CO)C(=O)c2cc(NC(=O)CCCN(C)C)ccc2O1
inactive: all assays above

O=C(Cc1ccccc1)N[C@H]1C=C[C@@H](CC(=O)N2CCOCC2)O[C@H]1CO
inactive: all assays above

O=C(C[C@@H]1C=C[C@@H](NC(=O)c2cccc(F)c2)[C@H](CO)O1)NCCN1CCCC1
inactive: all assays above

Cc1noc(C)c1NC(=O)Nc1cccc2c1O[C@@H](CN(C)S(=O)(=O)c1cn(C)cn1)[C@@H](C)CN([C@@H](C)CO)C2=O
inactive: all assays above

O=S(=O)(c1ccc(F)cc1)N1C[C@@H]2[C@H](c3ccccc31)[C@@H](CO)N2Cc1ccccc1Cl
inactive: all assays above

CC1CCCCN1C(=O)CSc1nc(C2CC2)nc2c1cnn2-c1ccccc1 (stereo unspecified)
inactive: all assays above

CCC(C)(C(=O)NC1CCCC1)N(C(C)=O)c1ccc(C)cc1 (stereo unspecified)
inactive: all assays above

O=C([C@@H]1[C@@H](CO)[C@@H]2Cn3c(cccc3=O)[C@@H]2N1CCC(F)(F)F)N1CCCCC1
inactive: all assays above

CO[C@H]1CN(C)C(=O)c2cc(NS(=O)(=O)CC(F)(F)F)ccc2OC[C@@H](C)N(Cc2cccnc2)C[C@@H]1C
inactive: all assays above

Cc1noc(C)c1S(=O)(=O)N(C)C[C@H]1OCCCC[C@@H](C)Oc2ccc(NC(=O)CCCCCC(=O)Nc3ccccc3N)cc2C(=O)N([C@@H](C)CO)C[C@@H]1C
inactive: all assays above

O=C(C[C@H]1CC[C@H]2[C@@H](COC[C@H](O)CN2Cc2cccc(Cl)c2)O1)Nc1nccs1
inactive: all assays above

C[C@H]1CN([C@@H](C)CO)S(=O)(=O)c2ccc(C#Cc3cccc(F)c3)cc2O[C@@H]1CN(C)C(=O)NC1CCCCC1
inactive: all assays above

C[C@H]1CN([C@@H](C)CO)C(=O)c2cccc(NS(C)(=O)=O)c2O[C@@H]1CN(C)Cc1ccc(-c2ccccc2)cc1
inactive: all assays above

Cc1ccccc1CN(C)C[C@H]1OCc2cn(nn2)CCCC(=O)N([C@@H](C)CO)C[C@H]1C
inactive: all assays above

C[C@H](CO)N1C[C@H](C)[C@H](CN(C)C(=O)c2ccccn2)Oc2ncc(-c3ccccc3)cc2C1=O
inactive: all assays above

CC(C)NC(=O)N1CC[C@@H]2[C@@H](CO)N(C)c3ccc(-c4cccc(F)c4)cc3[C@@H]21
inactive: all assays above

CC(C)CC#Cc1ccc2c(c1)O[C@@H](CN(C)C(=O)C1CCC1)[C@@H](C)CN([C@H](C)CO)S2(=O)=O
inactive: all assays above

CCC(C)(C(=O)NC1CCCCC1)N(C(=O)C1CCC(=O)N1)c1ccccc1 (stereo unspecified)
inactive: all assays above

CN1C(=O)c2cc(NC(=O)NC3CCCC3)ccc2OC[C@H]2O[C@@H](CC(=O)NC3CCC3)CC[C@@H]21
inactive: all assays above

C[C@H]1CN([C@@H](C)CO)C(=O)Cc2cc(NC(=O)CCCCCC(=O)Nc3ccccc3N)ccc2O[C@H]1CN(C)Cc1ccc2c(c1)OCO2
inactive: all assays above

O=C(C[C@H]1CC[C@H](NC(=O)Nc2ccc(C(F)(F)F)cc2)[C@H](CO)O1)NCc1cccc(F)c1
inactive: all assays above

COc1cc(C(=O)Oc2ccccc2N)cc(OC)c1OC
inactive: all assays above

CC(C)NC(=O)N(C)C[C@H]1Oc2c(NC(=O)C3CCCCC3)cccc2C(=O)N([C@H](C)CO)C[C@H]1C
inactive: all assays above

C[C@@H]1CN([C@@H](C)CO)S(=O)(=O)c2ccc(-c3ccccc3)cc2O[C@H]1CN(C)C(=O)C1CCCCC1
inactive: all assays above

Cc1ccc(NC(=O)C2(C)CCCN2CC(C)C)cc1C (stereo unspecified)
inactive: all assays above

COc1ccc(NC(=O)N(C)C[C@@H]2OCCCC[C@H](C)Oc3ccc(NC(=O)Nc4ccc5c(c4)OCO5)cc3C(=O)N([C@H](C)CO)C[C@@H]2C)cc1
inactive: all assays above

C[C@@H]1CN([C@H](C)CO)C(=O)c2cc(NS(=O)(=O)c3ccccc3)ccc2O[C@H]1CN(C)C(=O)NC1CCCCC1
inactive: all assays above
